Source: PubChem
Shn3 3UTR inh – reduction of Shn3 3'UTR firefly luciferase signal, primary screen, Schnurri-3 inhibitor project, cell-based, Clone20 osteoblasts, set 2; AID 588674, 2011; Clone20 osteoblast Shn3 3'UTR firefly luciferase, 24 h; inhibition, % at 12.5 µM; 360,000 compounds, 0.52% hits;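 active = mean inhibition of at least 75% with every replicate also reaching 75%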
CSC inhib – cancer stem cell viability inhibitors, primary screen, luminescence; inhibition, % at 7.5 µM; AID 2717, 2010; 300,000 compounds, 1.1% hits; cancer stem cell-like cells viability; in the data active = inhibition above about 75%; tested in HMLE shEcad cells
Gli-Sufu block – Gli-Sufu pathway antagonists, primary screen, luciferase luminescence, Sufu-KO-LIGHT cells, uHTS; Sufu-KO-LIGHT fibroblasts, Gli luciferase reporter luminescence; inhibition, % at 5 µM; 340,000 compounds, 0.74% hits;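 active = inhibition above about 55%, limit read from the data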
PAX8 inh HTS – inhibitors of PAX8-driven TPO luciferase reporter, primary screen, RMG-I cells, single concentration; SteadyGlo, 24 h; inhibition, % at 12.6 µM; 360,000 compounds, 1.2% hits; AID 652154, 2013;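 active = mean replicate inhibition at least 60% with every replicate also reaching 60%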;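 also: luciferase light reporting Pax8 driven TPO promoter activity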
Beta cell apopt – inhibitors of cytokine-induced beta cell apoptosis, primary screen, luminescence. INS-1E cytokine-induced death, ATP luminescence, 48 h; percent of positive-control rescue, neutral wells zero. protection from apoptosis, % (no concentration beside the values). 300,000 compounds, 0.8% hits;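 active = Every replicate reaches about 75%, or at least half do and their mean reaches it too, limit read from the data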;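 also: higher means more ATP so stronger rescue from cytokine killing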
Mdm2 MdmX PPI – inhibitors of human Mdm2-MdmX association, primary screen, cell-based, luminescence, split luciferase, SaOS-2, uHTS. SaOS-2 split-luciferase Mdm2/MdmX complementation. inhibition, % at 8 µM. 330,000 compounds, 3% hits. AID 485346, 2010;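 active = inhibition of at least 50% at 8 µM in the primary screen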
Target sequence (O15151 whole entry, looked up): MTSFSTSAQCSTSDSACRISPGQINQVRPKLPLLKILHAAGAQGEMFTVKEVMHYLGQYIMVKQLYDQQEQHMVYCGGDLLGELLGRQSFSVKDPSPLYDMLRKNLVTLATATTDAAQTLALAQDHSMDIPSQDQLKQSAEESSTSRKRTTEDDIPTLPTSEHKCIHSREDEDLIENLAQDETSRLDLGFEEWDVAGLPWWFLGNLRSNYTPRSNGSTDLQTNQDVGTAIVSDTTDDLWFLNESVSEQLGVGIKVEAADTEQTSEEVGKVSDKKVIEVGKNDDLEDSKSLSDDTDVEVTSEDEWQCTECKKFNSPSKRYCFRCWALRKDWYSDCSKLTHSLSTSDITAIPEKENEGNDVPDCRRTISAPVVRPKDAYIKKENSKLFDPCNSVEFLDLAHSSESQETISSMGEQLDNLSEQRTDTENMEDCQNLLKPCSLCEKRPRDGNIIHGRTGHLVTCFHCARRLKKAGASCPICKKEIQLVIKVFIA
Target sequence (Q00987 whole entry, looked up): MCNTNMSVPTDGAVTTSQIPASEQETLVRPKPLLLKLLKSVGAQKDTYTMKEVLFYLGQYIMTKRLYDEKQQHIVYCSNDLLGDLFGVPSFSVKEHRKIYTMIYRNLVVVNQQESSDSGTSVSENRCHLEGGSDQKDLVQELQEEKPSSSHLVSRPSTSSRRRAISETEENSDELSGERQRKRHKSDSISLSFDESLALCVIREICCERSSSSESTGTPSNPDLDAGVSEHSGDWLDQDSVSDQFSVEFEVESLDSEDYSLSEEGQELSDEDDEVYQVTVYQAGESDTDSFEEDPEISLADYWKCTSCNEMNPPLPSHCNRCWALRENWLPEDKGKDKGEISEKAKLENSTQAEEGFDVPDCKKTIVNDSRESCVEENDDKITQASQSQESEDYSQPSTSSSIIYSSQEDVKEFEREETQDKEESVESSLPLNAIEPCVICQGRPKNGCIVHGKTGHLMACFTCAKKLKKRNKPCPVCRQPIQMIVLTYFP
Mdm2 MdmX conf – Mdm2-MdmX complex disruptors, retested hits, confirmation, luminescence, single concentration | inhibition, % at 8 µM | AID 489028, 2010 | Mdm2-MdmX binding, luminescent assay | shares compounds with Mdm2 MdmX PPI | 10,000 compounds, 55% hits; in the data active = inhibition above about 40%
FLuc counter – full-length luciferase signal inhibition, confirmation, counter-screen for Mdm2/MdmX interaction inhibitor project, cell-based, single concentration, SaOS-2; AID 504607, 2011; 6,200 compounds, 77% hits; SaOS-2 full-length luciferase counterscreen, luminescence; inhibition, % at 8 µM; shares compounds with Mdm2 MdmX PPI;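 active = mean inhibition at 8 µM reaching about 37%, which flags the compound as non-specific, limit read from the data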;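 also: p53-null SaOS-2 cells with luciferase driven by a doxycycline-inducible promoter; compound on cells about two nights before reading with doxycycline added after day one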
Large screens that a line does not name were inactive (follow-up assays come after a bar, where shown). In the library only some 4% were active in any assay of this set; here they are far more common.

C[C@@H]1CN([C@@H](C)CO)C(=O)Cc2cc(NC(=O)Nc3cccc4ccccc34)ccc2O[C@@H]1CN(C)S(=O)(=O)c1ccccc1	none (no result: Shn3 3UTR inh, CSC inhib, Gli-Sufu block, Beta cell apopt, Mdm2 MdmX PPI)
CC(C)Cc1nc2oc3c(NCC(C)O)ncnc3c2c2c1CCCC2 (stereo not given)	none
Cc1ccc(S(=O)(=O)Nc2ccc3c(c2)CC(=O)N([C@@H](C)CO)C[C@@H](C)[C@@H](CN(C)C)O3)cc1	none (no result: Shn3 3UTR inh, CSC inhib, Gli-Sufu block, Beta cell apopt, Mdm2 MdmX PPI)
Cc1cc(C)nc(N/N=C/c2ccccc2Cl)n1	none
CCn1c2ccccc2c2cc(NC(=O)CNCc3ccccc3OC)ccc21	Mdm2 MdmX PPI 57 | Mdm2 MdmX conf 56 | FLuc counter 81
C=CC[C@@H](CC(=O)N[C@@H](CO)Cc1ccccc1)C(=O)N[C@H](COC(=O)[C@@H](CC=C)Cc1ccc(F)cc1)Cc1ccccc1	Mdm2 MdmX PPI 53 | Mdm2 MdmX conf inactive | FLuc counter 55
CCN(CC)S(=O)(=O)c1ccc2oc(SCC(=O)Nc3cc(C)on3)nc2c1	Mdm2 MdmX PPI 54.9 | Mdm2 MdmX conf 56.7 | FLuc counter 52.5
COc1ccc(CN(C)c2ncnc(N)n2)cc1	none (no result: PAX8 inh HTS)
O=C(NC[C@H]1CC[C@H]2[C@H](CN2Cc2ccc(Oc3ccccc3)cc2)O1)C1CCOCC1	none (no result: Shn3 3UTR inh, CSC inhib, Gli-Sufu block, Beta cell apopt, Mdm2 MdmX PPI)
Cc1cc(C)c2nc(NNC(=O)c3ccc(S(=O)(=O)N4CC(C)CC(C)C4)cc3)sc2c1 (stereo not given)	Shn3 3UTR inh 90, CSC inhib 118, Beta cell apopt 106, Mdm2 MdmX PPI 84 | Mdm2 MdmX conf 70 | FLuc counter inactive
CCn1cc(CN(C)S(=O)(=O)c2cccc([N+](=O)[O-])c2)cn1	none
Cc1cc2nc(-c3ccc(SCC(=O)Nc4ccc(S(=O)(=O)N5CCCC5)cc4)nc3)[nH]c2cc1C	Mdm2 MdmX PPI 69.3 | Mdm2 MdmX conf inactive
COCCNC(=O)C[C@H]1C[C@H]2c3cc(N(C)C)ccc3O[C@H]2[C@@H](CO)O1	none (no result: Shn3 3UTR inh, CSC inhib, Gli-Sufu block, Beta cell apopt, Mdm2 MdmX PPI)
CCc1ccc(C(O)(c2ccccc2OC)C(CN2CCOCC2)c2ccccc2)cc1 (stereo not given)	none
CCOC(=O)c1c(C)n(-c2ccc(C)cc2)c2ccc(OCC(O)CNCC3CCCO3)cc12 (stereo not given)	CSC inhib 118, Mdm2 MdmX PPI 78 (no result: PAX8 inh HTS) | Mdm2 MdmX conf 42 | FLuc counter 62
O=C(Nc1cccc(NC(=O)c2cc([N+](=O)[O-])ccc2Cl)n1)c1cc([N+](=O)[O-])ccc1Cl	Beta cell apopt 104, Mdm2 MdmX PPI 96 (no result: PAX8 inh HTS) | Mdm2 MdmX conf 96 | FLuc counter 50
C[C@@H](NC(=O)C[C@@H]1C=C[C@H](NC(=O)Nc2ccc3c(c2)OCO3)[C@@H](CO)O1)c1ccccc1	none (no result: Shn3 3UTR inh, CSC inhib, Gli-Sufu block, Beta cell apopt, Mdm2 MdmX PPI)
O=C(Nc1nc(-c2cccc3ccccc23)cs1)c1ccc2c(c1)S(=O)(=O)c1ccccc1C2=O	CSC inhib inconclusive, Mdm2 MdmX PPI 95 | Mdm2 MdmX conf inactive
FC(F)(F)c1cccc(Sc2nc(-c3ccccc3)nnc2C(F)(F)F)c1	Mdm2 MdmX PPI 55 (no result: Shn3 3UTR inh, CSC inhib, PAX8 inh HTS) | Mdm2 MdmX conf inactive
COc1ccc(CS(=O)(=O)/C(Cl)=C(/Cl)C(=O)Nc2ccc(OC)nc2)cc1	Shn3 3UTR inh 97.7, CSC inhib 108.8, Mdm2 MdmX PPI 93.9 (no result: PAX8 inh HTS) | Mdm2 MdmX conf 97.3 | FLuc counter 50.8
C[C@H]1CN([C@@H](C)CO)C(=O)c2cc(NC(=O)Nc3ccc(F)cc3)ccc2O[C@H]1CN(C)S(=O)(=O)c1cn(C)cn1	none (no result: Shn3 3UTR inh, CSC inhib, Gli-Sufu block, Beta cell apopt, Mdm2 MdmX PPI)
C=CC[C@@H](CC(=O)N[C@H](CO)Cc1ccccc1)C(=O)N[C@@H](COC(=O)[C@@H](CC=C)Cc1ccc(F)cc1)Cc1ccccc1	Mdm2 MdmX PPI 70 | Mdm2 MdmX conf inactive
Cc1nc2ccccc2nc(C)c1=NOCc1ccc(C#N)cc1	none (no result: Beta cell apopt)
CC(C)N(c1ccccc1)c1ccc(NC(=O)CCl)cc1	Mdm2 MdmX PPI 97 | Mdm2 MdmX conf 99 | FLuc counter 51
